Screening results: PubChem, several laboratories
Hits are enriched below; roughly 2.6% of the tested compounds scored in any of these assays.
EBV LMP1 NFkB = reduces LMP1-driven NF-kappaB luciferase signal | 350,000 tested, 0.69% active | LMP1-induced NF-kappaB luciferase reporter cells, luminescence | inhibition, % at 12.5 µM | AID 504558; in the data active = inhibition above about 41%;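 also: 0% = neutral control wells and 100% = reference inhibitor control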
LGR2 antag = blocks bursicon-induced cAMP signaling via Drosophila LGR2 | HEK293 LGR2, CRE-luciferase, bursicon-stimulated, 4 h | 380,000 tested, 0.35% active | inhibition, % at 9.99 µM;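 active = drop in luminescence signal, shown as inhibition above about 50% in the replicate tests, limit read from the data, passing the limit was not always enough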;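 also: agonist challenge used bursicon conditioned medium at about half maximal strength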
TWEAK-Fn14 inh = inhibitors of TWEAK-Fn14 interaction signaling | TWEAK-stimulated Fn14 reporter cells, luciferase luminescence, 8 h | inhibition, % at 10 µM | 360,000 tested, 2% active | AID 1159606; in the data active = inhibition above about 50%
TROY NFkB inh = inhibitors of TROY-dependent NF-kB signaling | Q293 LMP1-TROYcd NF-kB luciferase reporter, 4 h | inhibition, % at 10 µM | 360,000 tested, 0.98% active | AID 1347056;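 active = compounds whose plate-normalised and pattern-corrected inhibition of the luciferase reporter signal at the single screening dose is 50% or more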
HSP90 inh = HSP90 refolding inhibition in rabbit reticulocyte lysate. 290,000 tested, 0.91% active. luciferase refolding luminescence, 3 h. inhibition, % at 5.6 µM;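 active = inhibition above the screen-wide mean plus 3 SD, computed separately per campaign, cut at about 16% in these data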;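 also: 0% = DMSO wells and 100% = 60 µM geldanamycin wells; inhibitors lower the luminescence because luciferase stays unfolded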
aDG glyco up = increases alpha dystroglycan glycosylation | Pro5-aDG cells, alpha-DG glycosylation AlphaScreen (IIH6); 0% Pro5, 100% B10-LARGE cell signal | activation, % at 10 µM | 360,000 tested, 0.22% active | AID 624168;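 active = activation of at least 8% versus controls, or a plate z-score of at least 8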;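 also: Pro5 are CHO cells carrying HIG-tagged alpha-DG that lacks glycosylation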
* marks the source's active call; other numbers are inactive results; . = no result given.

SMILES	EBV LMP1 NFkB	LGR2 antag	TWEAK-Fn14 inh	TROY NFkB inh	HSP90 inh	aDG glyco up
C/C(=C/CCC(C)[C@H]1CC[C@@]2(C)C3=C(CC[C@]12C)[C@@]1(C)CCC(=O)C(C)(C)[C@@H]1CC3)C(=O)O (some centres not stated)	-6	.	10	53*	4	0
COc1ccc(-c2nn(CCC(=O)O)cc2/C=C/C(=O)O)cc1[N+](=O)[O-]	1	-4	-3	65*	7	0
CCc1sc(C(=O)Nc2ccc(OC)c(S(=O)(=O)N3CCOCC3)c2)cc1C	13	1	1	-4	.	0
Cc1ccc(S(=O)(=O)Nc2ccc3c(c2)C(=O)N([C@@H](C)CO)C[C@@H](C)[C@@H](CN(C)C)O3)cc1	.	-19	.	.	.	.
CSCC(CO)NS(=O)(=O)c1ccc(C)cc1 (configuration not stated)	2	4	23	57*	3	0
CC(=O)NC(c1ccc(N(C)C)cc1)c1cc(Cl)c2cccnc2c1O (configuration not stated)	11	15	34	23	.	1
CN(C)C(=O)C[C@H]1CC[C@H](NC(=O)C2CC2)[C@@H](CO)O1	.	5	.	.	.	.
CCCNC(=O)N1[C@H](CNC(=O)CC)[C@@H](c2ccc(C3=CCCC3)cc2)[C@@H]1CO	.	13	.	.	.	.
C[C@H]1CN([C@@H](C)CO)C(=O)c2cc(NC(=O)CCN3CCOCC3)ccc2O[C@H]1CN(C)S(=O)(=O)c1ccc(Cl)cc1	.	10	.	.	.	.
C[C@@H]1CN([C@H](C)CO)C(=O)c2cccc(NS(=O)(=O)c3cccs3)c2O[C@@H]1CN(C)S(C)(=O)=O	.	4	.	.	.	.
CC(=O)c1c(C)oc2ccc(NS(=O)(=O)c3ccc(O)c(C(=O)O)c3)cc12	3	.	0	-8	-3	0
N#CCCn1[nH]c(-c2ccccc2)cc1=O	-3	3	-5	7	31*	0
COc1ccc(C(CCNCc2ccc(F)cc2)c2ccc(F)cc2)cc1 (configuration not stated)	-15	59*	-19	11	-4	0
C[C@H]1CCCCO[C@H](CN(C)C)[C@@H](C)CN([C@@H](C)CO)C(=O)c2cc(N(C)C)ccc2O1	.	-9	.	.	.	.
Cc1cc(C2=NNC(=NC3CC3)SC2)c(C)n1Cc1ccco1	79*	.	61*	16	0	0
OC[C@H]1[C@@H](c2ccc(-c3ccncc3)cc2)[C@@H]2CN(Cc3ccccn3)CCCCN12	.	6	.	.	.	.
O=C(CN(c1ccc(Br)cc1)S(=O)(=O)c1ccc(Cl)c([N+](=O)[O-])c1)NCCc1ccccc1	-6	29	-19	10	-2	0
CN(C)CC(C(=O)c1ccccc1)c1ccccc1 (configuration not stated)	78*	.	79*	33	0	-1
O=C(C[C@@H]1C=C[C@@H](NC(=O)Cc2ccccn2)[C@H](CO)O1)NCCc1ccccc1	.	-5	.	.	.	.
CCCNC(=O)Nc1ccc2c(c1)C(=O)N(C)C[C@H](OC)[C@H](C)CN(Cc1cncnc1)[C@@H](C)CO2	.	4	.	.	.	.
CCOc1ccc(-c2nc(CSCC(=O)NCc3ccco3)c(C)o2)cc1	60*	.	65*	37	10	1
C[C@H]1CN([C@@H](C)CO)C(=O)c2ccccc2-c2ccccc2CO[C@H]1CN(C)C(=O)CCC(F)(F)F	.	10	.	.	.	.
O=C1C=CC(=Nc2ccc3c(c2)Cc2ccccc2-3)O1	-6	-28	29	65*	.	0
O=C1c2ccccc2-c2nc3ccccc3cc21	-26	-38	30	-70	0	0
CCCCCCOC(=O)CCc1c(C)nc(N)[nH]c1=O	5	-10	-8	.	7	0
SMILES	EBV LMP1 NFkB	LGR2 antag	TWEAK-Fn14 inh	TROY NFkB inh	HSP90 inh	aDG glyco up
COc1ccc(NC(=O)Nc2cccc3c2O[C@@H](CN(C)C(=O)Nc2cccc4ccccc24)[C@H](C)CN([C@H](C)CO)C3=O)cc1	.	4	.	.	.	.
COc1ccc(CN(C)C[C@@H]2OCCCC[C@@H](C)Oc3ccc(NS(C)(=O)=O)cc3C(=O)N([C@@H](C)CO)C[C@@H]2C)cc1	.	11	.	.	.	.
Cc1ccc(NC(=O)CSc2ncnc3ccccc23)cc1S(=O)(=O)N1CCCCC1	19	28	72*	35	2	1
OC1(c2ccccc2)CC(c2ccccc2)c2ccccc2O1 (configuration not stated)	10	15	12	50*	.	0
CSCC[C@H](NC(=O)OC(C)(C)C)C(=O)N/N=C/c1cccc2nccnc12	-1	14	93*	17	1	0
CCCCSc1nc(CCC)cc(=O)[nH]1	-17	.	92*	-2	7	0
Cc1cccc(OCCNc2ccc([N+](=O)[O-])cn2)c1	-23	1	-2	-21	-1	0
COc1ccc(N(CC(=O)Nc2ccccc2C(=O)N2CCCC2)S(C)(=O)=O)cc1	0	2	7	-2	2	0
CC1(C)COC(/C=C/c2ccc([N+](=O)[O-])cc2)=N1	9	-10	62*	-66	3	4
O=[N+]([O-])c1cc(-c2nc(-c3ccncc3)no2)ccc1Cl	10	-8	-35	-15	3	0
CC1=C(C#N)c2nc(N)c(C#N)c(C)c2/C1=C\c1ccc(-c2ccccc2C(=O)O)o1	30	26	70*	25	-1	0
COc1ccc2c3c(cccc13)C(=O)CC2	1	30	63*	28	5	0
CO[C@H](CN(C)C(=O)c1ccc2c(c1)OCO2)[C@H](C)CN([C@H](C)CO)S(=O)(=O)c1ccccc1	.	10	.	.	.	.
O=C1c2cc(Cl)ccc2-c2c(O)cc(Cl)cc21	-12	-5	54*	39	.	0
CN(C(=O)/C=C/c1cnc2ccccc2c1)C1CCCCC1	17	37	52*	32	12	0
Cc1ccc(-c2nc(CN3CCCC(C(=O)N4CCOCC4)C3)c(C)o2)cc1 (configuration not stated)	-11	3	-14	2	-4	0
O=C(O)c1ccc(N/N=C/c2ccnc3ccccc23)cc1	-4	-21	44	-11	2	0
CCOC(=O)c1c(CSc2nc(C)cc(C)c2C#N)n(C)c2cc(Br)c(OC(C)=O)cc12	50*	12	61*	27	-4	1
Cc1cc(N)n2ncc(-c3ccc(F)cc3)c2n1	-41	.	4	-18	-2	0
CCc1cc2c(COC(=O)c3cccc(NS(C)(=O)=O)c3)cc(=O)oc2cc1O	2	-20	55*	53*	4	0
